Structures are written as SMILES. Activity calls are given as the source filed them. Unless noted, no rule for the calls is given here.

Test [1] relates to Wnt5a (protein binding on small-molecule microarray). Nature of the test: Wnt5a binders on small-molecule microarray, primary screen, biophysical, 635/667 nm fluorescence (AID 1142).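 Also: fluorescence read at 667 nm with signal to noise per printed feature.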 The following applies: 635 nm fluorescence, higher = more signal.
Test [2] can be described thus: cell viability in Huh7 cells, primary screen, cytotoxicity control for HCV replication inhibitor project, CellTiter-Glo luminescence, basal, 48 h (AID 1143).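 Also: Huh7 hepatoma cells carrying a hepatitis C replication reporter with no stimulus; test concentration not given here.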 The following applies: Huh7 HCV replicon, higher = more signal, called active from +8 up or from −8 down.
Test [3] is described as follows: P. aeruginosa biofilm formation inhibitors, primary screen, PAO1 strain, BacTiter-Glo luminescence, LB-PBS (AID 1144). The following applies: 12 h, higher = more signal.
A short description of test [4]: CREB reporter modulators without forskolin, primary screen, cell-based, PC12, CRE-LacZ reporter, unstimulated (AID 1145). The following applies: no forskolin, luminescence, 4.5 h, higher = more signal, called active from +8 up or from −8 down.
A short description of test [5]: CREB reporter modulators under forskolin, primary screen, cell-based, PC12, CRE-LacZ reporter, forskolin-stimulated (AID 1146).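 Also: PC12 cells with 6xCRE LacZ reporter stimulated by forskolin 10 µM; beta-galactosidase reporter signal reflecting CREB driven transcription.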 The following applies: luminescence, 4.5 h, higher = more signal, called active from +8 up or from −8 down.
The target in test [6] is Streptavidin (Streptomyces avidinii) (UniProt P22629). The test can be described thus: streptavidin binders on small-molecule microarray, primary screen, artefact control for SMM compound annotation, biophysical, 635/667 nm fluorescence (AID 1147).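 Also: signal reflects streptavidin binding to arrayed compounds as a control protein.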 The following applies: streptavidin binding, higher = more signal.
Sequence of Streptavidin (Streptomyces avidinii) (P22629 whole entry, looked up): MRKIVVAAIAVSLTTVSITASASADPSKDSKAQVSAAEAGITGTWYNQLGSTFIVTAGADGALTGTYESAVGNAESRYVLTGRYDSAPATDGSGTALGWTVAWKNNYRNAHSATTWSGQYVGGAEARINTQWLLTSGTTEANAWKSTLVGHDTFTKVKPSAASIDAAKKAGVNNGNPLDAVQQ
The nature of test [7]: small-molecule binders of probe aInhba, primary screen, biochemical, small-molecule microarray, 635/667 nm fluorescence (AID 1148).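 Also: score merges 667nm spot fluorescence with signal-to-noise for antibody binding to printed compounds.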 The following applies: higher = more signal.
Test [8] has as its target Torsin-1A (Homo sapiens) (UniProt O14656). Nature of the test: torsin A binders from cell lysate, primary screen, small-molecule microarray, wild-type, 635/667 nm (AID 1149). The following applies: COS7 hTOR1A-WT lysate, 635 nm fluorescence, higher = more signal.
The target is the same in test [9]. Nature of the test: small-molecule binders of mutant TOR1A in lysate, primary screen, cell lysate, small-molecule microarray, COS7 lysate, 635/667 nm fluorescence (AID 1150).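 Also: score pools 667 nm emission and signal to noise measuring lysate protein binding.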 The following applies: COS7 hTOR1A mutant lysate, 635 nm fluorescence, higher = more signal.
Test [10] deals with Sonic hedgehog protein (Shh). Nature of the test: small-molecule binders of Shh protein, primary screen, biochemical, small-molecule microarray, 635/667 nm fluorescence (AID 1151).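 Also: Shh protein binding to compounds spotted on small-molecule microarray slides; score combines spot fluorescence intensity with signal-to-noise across triplicate slides.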 The following applies: small-molecule microarray binding, 635 nm fluorescence; higher = more signal.
Test [11] can be described thus: E. coli DRC41 culture turbidity changes, primary screen, E. coli filamentation inducer project, strain DRC41, OD650, 48 h (AID 1152).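 Also: E. coli MC1000 strain DRC41 lacking acrAB efflux pump and sulA.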 The following applies: E. coli DRC41 (acrAB sulA), higher = more signal, called active from +8 up or from −8 down.
Test [12] is described as follows: small-molecule binders of probe aLefty1, primary screen, biochemical, small-molecule microarray, 635/667 nm fluorescence (AID 1153).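 Also: score merges spot fluorescence with signal-to-noise ratio from the scanned slide images.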 The following applies: higher = more signal.
Test [13] can be described thus: PSAC antagonists in infected red cells, primary screen, cell-based, P. falciparum Indochina, OD700, 1 h (AID 1154). The following applies: P. falciparum Indochina infected RBC osmotic lysis, higher = more signal, called active from +8 up or from −8 down.
Test [14] in a line: PSAC antagonists in infected red cells, primary screen, cell-based, P. falciparum Indochina, OD700, 2 h (AID 1155).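 Also: lysis reports solute entry through the parasite surface anion channel PSAC; channel blockers reduce lysis of infected cells.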 The following applies: P. falciparum Indochina infected erythrocytes, osmotic lysis OD700; higher = more signal, called active from +8 up or from −8 down.
The nature of test [15]: osmotic lysis modulators in infected erythrocytes, primary screen, PSAC antagonist project, cell-based, P. falciparum Indochina, OD700, 3 h (AID 1156). The following applies: higher = more signal, called active from +8 up or from −8 down.
Test [16] is described as follows: PSAC antagonists in infected red cells, primary screen, cell-based, P. falciparum Indochina, OD700, 18 h (AID 1157). The following applies: P. falciparum Indochina infected erythrocytes, osmotic lysis OD700, 18 h; higher = more signal, called active from +8 up or from −8 down.
Test [17] in a line: modulators of S6 phosphorylation in cells, primary screen, cell-based, A549, cytoblot, luminescence, serum-stimulated (AID 1158).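 Also: serum-stimulated A549 lung adenocarcinoma cells; signal is phosphorylated S6 detected by cytoblot immunostaining with HRP secondary.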 The following applies: A549 phospho-S6 cytoblot, 5 h, higher = more signal.
Test [18] has as its target NADPH oxidase 2 (Homo sapiens) (UniProt P04839). The test can be described thus: NOX2-dependent H2O2 signal modulators, primary screen, NOX inhibitor project, cell-based, HEK293-NOX2, PMA-stimulated, Amplex Red fluorescence (AID 1159). Also: test concentration not given here. The following applies: 45 min, higher = more signal, called active from +8 up or from −8 down.
Test [19] addresses NADPH oxidase 4 (Homo sapiens) (UniProt Q9NPH5). The test can be described thus: NOX4-dependent H2O2 signal modulators, primary screen, NOX inhibitor project, cell-based, HEK293-NOX4, tetracycline-induced, Amplex Red fluorescence (AID 1160). The following applies: 45 min, higher = more signal, called active from +8 up or from −8 down.
The target of test [20] is NADPH oxidase 5 (Homo sapiens) (UniProt Q96PH1). The test can be described thus: NOX5-dependent H2O2 signal modulators, primary screen, NOX inhibitor project, cell-based, HEK293-NOX5, Amplex Red fluorescence (AID 1161). The following applies: HEK293-NOX5, ionomycin, 45 min, higher = more signal.
Sequence of NADPH oxidase 5 (Homo sapiens) (Q96PH1 whole entry, looked up): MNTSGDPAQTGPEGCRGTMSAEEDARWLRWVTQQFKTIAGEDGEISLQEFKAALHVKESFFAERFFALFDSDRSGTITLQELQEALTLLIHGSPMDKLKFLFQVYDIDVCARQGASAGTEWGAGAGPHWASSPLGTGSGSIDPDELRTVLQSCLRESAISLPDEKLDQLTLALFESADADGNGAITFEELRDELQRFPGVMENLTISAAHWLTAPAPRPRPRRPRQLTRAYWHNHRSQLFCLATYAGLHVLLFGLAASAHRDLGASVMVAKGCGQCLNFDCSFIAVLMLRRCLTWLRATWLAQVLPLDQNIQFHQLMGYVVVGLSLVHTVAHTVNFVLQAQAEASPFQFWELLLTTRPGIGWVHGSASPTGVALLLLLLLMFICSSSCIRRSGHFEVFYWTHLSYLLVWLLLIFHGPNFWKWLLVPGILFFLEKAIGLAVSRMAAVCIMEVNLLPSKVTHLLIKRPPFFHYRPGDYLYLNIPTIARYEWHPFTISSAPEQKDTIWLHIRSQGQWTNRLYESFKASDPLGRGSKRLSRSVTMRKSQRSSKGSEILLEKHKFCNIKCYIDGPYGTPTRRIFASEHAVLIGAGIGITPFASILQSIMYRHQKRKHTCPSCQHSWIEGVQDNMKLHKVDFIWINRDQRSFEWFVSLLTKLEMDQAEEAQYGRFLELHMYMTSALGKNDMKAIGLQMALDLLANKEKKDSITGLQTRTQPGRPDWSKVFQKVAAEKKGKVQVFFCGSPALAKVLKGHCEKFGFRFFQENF

Sequence of Torsin-1A (Homo sapiens) (O14656 whole entry, looked up): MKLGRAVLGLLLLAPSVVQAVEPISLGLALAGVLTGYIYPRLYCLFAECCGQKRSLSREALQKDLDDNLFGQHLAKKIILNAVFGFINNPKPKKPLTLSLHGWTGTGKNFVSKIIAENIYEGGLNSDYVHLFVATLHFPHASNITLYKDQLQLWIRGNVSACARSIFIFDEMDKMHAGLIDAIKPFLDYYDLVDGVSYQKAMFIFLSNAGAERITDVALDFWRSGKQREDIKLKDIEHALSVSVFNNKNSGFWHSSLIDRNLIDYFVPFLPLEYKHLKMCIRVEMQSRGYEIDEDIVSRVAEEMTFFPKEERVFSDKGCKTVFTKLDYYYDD
Sequence of NADPH oxidase 2 (Homo sapiens) (P04839 whole entry, looked up): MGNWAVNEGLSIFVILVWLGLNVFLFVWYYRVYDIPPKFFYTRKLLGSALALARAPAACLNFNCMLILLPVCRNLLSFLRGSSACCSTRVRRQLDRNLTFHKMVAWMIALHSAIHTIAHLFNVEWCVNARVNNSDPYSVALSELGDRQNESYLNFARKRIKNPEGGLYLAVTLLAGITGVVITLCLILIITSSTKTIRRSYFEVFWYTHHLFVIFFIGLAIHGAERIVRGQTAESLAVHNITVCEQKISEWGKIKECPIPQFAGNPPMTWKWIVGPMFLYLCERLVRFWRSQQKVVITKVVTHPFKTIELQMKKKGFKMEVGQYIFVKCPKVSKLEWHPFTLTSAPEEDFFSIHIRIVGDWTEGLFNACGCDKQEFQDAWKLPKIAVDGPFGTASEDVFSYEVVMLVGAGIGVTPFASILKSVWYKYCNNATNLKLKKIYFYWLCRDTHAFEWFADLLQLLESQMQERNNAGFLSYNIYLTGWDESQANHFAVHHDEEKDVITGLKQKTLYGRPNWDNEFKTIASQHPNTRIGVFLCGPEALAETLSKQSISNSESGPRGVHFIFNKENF
Sequence of NADPH oxidase 4 (Homo sapiens) (Q9NPH5 whole entry, looked up): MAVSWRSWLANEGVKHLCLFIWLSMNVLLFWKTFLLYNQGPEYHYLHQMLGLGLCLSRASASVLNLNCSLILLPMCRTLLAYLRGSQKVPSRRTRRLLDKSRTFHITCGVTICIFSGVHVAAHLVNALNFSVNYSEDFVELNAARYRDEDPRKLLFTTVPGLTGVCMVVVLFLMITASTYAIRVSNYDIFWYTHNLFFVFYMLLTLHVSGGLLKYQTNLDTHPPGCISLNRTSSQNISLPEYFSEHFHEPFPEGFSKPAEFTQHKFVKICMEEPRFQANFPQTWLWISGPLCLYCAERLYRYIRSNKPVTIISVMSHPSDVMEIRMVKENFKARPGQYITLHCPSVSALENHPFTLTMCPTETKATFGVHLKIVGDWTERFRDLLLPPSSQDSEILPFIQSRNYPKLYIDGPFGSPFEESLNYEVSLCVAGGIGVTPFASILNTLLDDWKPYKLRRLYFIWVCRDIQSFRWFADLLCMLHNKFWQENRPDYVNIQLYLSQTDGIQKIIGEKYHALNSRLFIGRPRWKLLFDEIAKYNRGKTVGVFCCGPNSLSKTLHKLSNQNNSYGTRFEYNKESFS

`C=CC[C@]1(C(=O)N2CCCCC2)N=C(c2ccc(OCCCO)cc2)O[C@H]1c1ccccc1CN=[N+]=[N-]`: the composite z-score in [1] is 0.518; in [6], 0.997; in [7], 0.121; in the test with Torsin-1A (Homo sapiens) [8] it was 0.0016; with Torsin-1A (Homo sapiens) [9], 0.361; in [10] it was -0.27. Also, in [12], the composite z-score amounted to 0.454. The z-score in test [2] was -4.07 (inactive); in test [3] it was -1.44 (inactive); in [4] it was 1.45 (inactive); in test [5], 1.86 (inactive); in test [11], 0.678 (inactive); in test [13] it was 23.1 (active). The z-score is 4.57 (inactive) in [14]; 2.81 (inactive) in test [15]; 1.08 (inactive) in test [16]; 0.83 in [17]; -3.31 (inactive) in [18]; -0.616 (inactive) in [19]. In [20], this compound gave a z-score of -1.46.
With `CC#CCO[Si](C#Cc1ccccc1)(C(C)C)C(C)C`, the composite z-score was -0.254 in test [1]; -1.07 in [6]; -0.106 in test [7]; -1.43 in the test with Torsin-1A (Homo sapiens) [8]; -0.811 in the test with Torsin-1A (Homo sapiens) [9]; 0.12 in test [10]. Further, the composite z-score in [12] was -0.193. Moreover, the z-score in [2] is -1.35 (inactive); in [3] it was 0.687 (inactive); in [4], -0.985 (inactive); in [5], 0.852 (inactive); in test [11], -0.112 (inactive); in test [13] it was 0.175 (inactive). Besides, the z-score was -0.286 (inactive) in test [14]; -0.975 (inactive) in [15]; -0.4 (inactive) in test [16]; -1.16 in [17]; -2.19 (inactive) in test [18]; -0.176 (inactive) in test [19]. In test [20], this compound gave a z-score of -0.624.
As for `CCOC(=O)C[C@H]1[C@H](OC(=O)c2ccc(C(=O)c3ccccc3)cc2)[C@@H](NC(=O)c2ccc(-c3ccccc3)cc2)c2cc(OCCCO)ccc2N1C(=O)Cc1ccc(OC)cc1`, the composite z-score was 0.0266 in test [1]; 0.324 in test [6]; 0.0569 in test [7]; -0.0633 in the test with Torsin-1A (Homo sapiens) [8]; 0.022 with Torsin-1A (Homo sapiens) [9]; -0.235 in [10]. Also, the composite z-score in [12] worked out at 0.344. Also, the z-score is 0.128 (inactive) in test [2]; -0.271 (inactive) in test [3]; -0.0989 (inactive) in test [4]; -0.539 (inactive) in [5]; 0.548 (inactive) in test [11]; 11.8 (active) in test [13]. The z-score in [14] is 1.62 (inactive); in test [15], -0.455 (inactive); in [16], 0.429 (inactive); in test [17], 0.53; in test [18], -0.44 (inactive); in test [19], 0.397 (inactive). In [20], this compound displayed a z-score of 0.501.
On to `CC(C)[Si]1(C(C)C)OCc2cc(C3CC3)nc(-c3ccc(Oc4ccccc4)cc3)c21`, for which the composite z-score is -0.223 in test [1]; -0.502 in test [6]; -0.0604 in [7]; 0.726 in the test with Torsin-1A (Homo sapiens) [8]; -1.07 with Torsin-1A (Homo sapiens) [9]; -0.241 in test [10]. Further, the composite z-score in test [12] is -0.284. In addition, the z-score in test [2] was -1.03 (inactive); in [3], -0.823 (inactive); in [4], -0.113 (inactive); in test [5] it was 0.0211 (inactive); in [11], -0.367 (inactive); in [13] it was 2.58 (inactive). Also, the z-score is 1.8 (inactive) in test [14]; 0.508 (inactive) in [15]; 1.29 (inactive) in [16]; -0.389 in [17]; 1.11 (inactive) in test [18]; 0.344 (inactive) in test [19]. The z-score in test [20] was 0.322.
In the case of `COc1ccc([Si](C)(C)[C@@H]2[C@@H](CC(=O)N3CCC[C@H]3CO)O[C@]3(C(=O)N(Cc4cccc(N5C(=O)COc6ccccc65)c4)c4ccccc43)[C@H]2C)cc1`, the composite z-score in test [1] was 0.326; in [6] it was 0.554; in test [7] it was -0.0494; with Torsin-1A (Homo sapiens) [8] it was 0.95; with Torsin-1A (Homo sapiens) [9], 0.938; in test [10], 1.12. Further, the composite z-score in test [12] is 0.0005. For the same compound, the z-score in [2] was -5.39 (inactive); in [3], 0.425 (inactive); in test [4], 1.5 (inactive); in [5], -0.361 (inactive); in [11] it was -0.194 (inactive); in [13] it was 3.76 (inactive). For the same compound, the z-score in test [14] is 1.41 (inactive); in test [15], -1.47 (inactive); in test [16] it was 0.646 (inactive); in test [17], 0.324; in test [18] it was 2.66 (inactive); in [19], 1.74 (inactive). This compound also had a z-score in test [20] of 4.12.
As for `CC(C)C(CO)N1C(=O)[C@@H]2C3C(=O)OCCC/C=C\[C@H]3OC23C=CCN(Cn2nnc4ccccc42)C(=O)[C@@H]13` (stereo not given in full), the composite z-score in test [1] is -0.665; in [6], -1.23; in test [7], -0.128; in the test with Torsin-1A (Homo sapiens) [8], -1.7; in the test with Torsin-1A (Homo sapiens) [9] it was -1.07; in test [10] it was 0.0683. In addition, the composite z-score in test [12] is -0.147. Moreover, the z-score was -0.252 (inactive) in test [2]; 0.0208 (inactive) in [3]; -1.44 (inactive) in test [4]; -0.0111 (inactive) in [5]; 0.302 (inactive) in test [11]; 0.897 (inactive) in test [13]. In addition, the z-score was -0.364 (inactive) in test [14]; -0.443 (inactive) in test [15]; 0.234 (inactive) in [16]; 1.36 in [17]; 1.23 (inactive) in [18]; 0.806 (inactive) in [19]. In [20], the z-score was found to be 1.51.
For the compound `COc1ccc([Si](C)(C)[C@H]2[C@H](CC(=O)N3Cc4ccccc4C[C@H]3CO)O[C@@]3(C(=O)N(Cc4ccc(N5CCOC5=O)cc4)c4ccccc43)[C@@H]2C)cc1`, the composite z-score was -0.0993 in test [1]; -0.0564 in test [6]; -0.176 in test [7]; 0.787 in the test with Torsin-1A (Homo sapiens) [8]; 0.438 in the test with Torsin-1A (Homo sapiens) [9]; 2.05 in test [10]. In addition, the composite z-score in test [12] is -0.0611. Moreover, the z-score in test [2] is -3.64 (inactive); in test [3], -0.3 (inactive); in test [4], 1.38 (inactive); in test [5] it was -1.01 (inactive); in test [11] it was -0.742 (inactive); in [13], 8.34 (active). Besides, the z-score is 1.85 (inactive) in test [14]; 0.863 (inactive) in test [15]; 0.82 (inactive) in test [16]; 0.718 in test [17]; -0.659 (inactive) in [18]; 0.611 (inactive) in [19]. Moreover, the z-score in test [20] was -0.344.
As to `C=CCN1Cc2ccccc2[C@@H]2OC(c3ccc(OCCCO)cc3)=N[C@]2(CC=C)C1=O`, the composite z-score was 0.518 in test [1]; 0.579 in test [6]; 0.462 in test [7]; 0.918 in the test with Torsin-1A (Homo sapiens) [8]; 0.966 with Torsin-1A (Homo sapiens) [9]; 1.81 in test [10]. Moreover, the composite z-score in test [12] was determined as 1.49. Further, the z-score in test [2] is -2.51 (inactive); in test [3], 0.0166 (inactive); in test [4], 0.236 (inactive); in [5] it was -0.377 (inactive); in test [11] it was 0.408 (inactive); in test [13], 22.5 (active). Besides, the z-score is 7.24 (inactive) in test [14]; 5.55 (inactive) in test [15]; 1.33 (inactive) in [16]; -0.218 in test [17]; -1.98 (inactive) in test [18]; 0.452 (inactive) in test [19]. The same compound displayed a z-score in test [20] of 1.03.

The values above are taken from PubChem BioAssay.
